Compounds with a hit are over-represented: about 1.7% of the library has one in this group of screens.
PfHsp40 rescue: compounds rescuing yeast from Plasmodium falciparum HSP40 toxicity | S. cerevisiae expressing PfHsp40, growth rescue, ATP luminescence | growth rescue, % at 12.5 µM | 340,000 compounds, 0.68% hits | AID 504582; in the data active means growth rescue above about 28%, passing the limit was not always enough; inconclusive means no clear call, values can overlap the other calls;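 further: yeast W303a lacking pdr1 and pdr3 grown in galactose medium; growth measured after three days at 30 °C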
Vc quorum ag: induces V. cholerae light production without autoinducers; V. cholerae BH1578 lux reporter, luminescence, 6 h; activation, % at 18.7 µM; 350,000 compounds, 0.16% hits; in the data active means activation mostly above about 9.7%, no sharp cut-off; inconclusive means no clear call, values can overlap the other calls; inactive means mostly below about 3.7%
Sa ugtP lethal: compounds lethal to S. aureus RN4220 ugtP deletion mutant; OD600 growth, 16 h; growth inhibition, % (concentration not given with the values); AID 1259309; 330,000 compounds, 0.54% hits; in the data active means growth inhibition above about 68%;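 further: plate controls were untreated wells for no effect and antibiotic for full effect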
RN4220 kill: kills Staphylococcus aureus RN4220. S. aureus RN4220 growth, OD600, 16 h. inhibition, % (concentration not given with the values). 330,000 compounds, 0.33% hits. AID 1259311; in the data active means inhibition above about 85%;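 further: plate controls were untreated cells for no effect and reference antibiotic for full effect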
Mtb hypoxia inh: reduces hypoxia-regulated biosensor signal in M. tuberculosis | M. tuberculosis hypoxia-regulated fluorescent reporter, fluorescence | fluorescence inhibition, % (test concentration not listed) | 300,000 compounds, 0.1% hits; in the data active means fluorescence inhibition mostly above about 23%, no sharp cut-off; inactive means mostly below about 17%
CCHFV vOTU inh: CCHFV vOTU protease inhibition | Pep-AMC fluorescence | 370,000 compounds, 0.55% hits | inhibition, % at 11.5 µM; in the data active means inhibition above about 30%; further: 0% = vehicle wells with enzyme and 100% = no enzyme wells
The depositor's hits bear a star; i = inactive; ? = inconclusive; nt = not tested or not shown.

SMILES | PfHsp40 rescue | Vc quorum ag | Sa ugtP lethal | RN4220 kill | Mtb hypoxia inh | CCHFV vOTU inh
Cc1ccc(S(=O)(=O)/N=C2/C=C(Sc3ncn[nH]3)C(=O)c3ccccc32)cc1 | 119.2* | -0.9 | nt | nt | nt | nt
CCCCN(C)S(=O)(=O)c1ccc(C(=O)Nc2nnc(-c3cccs3)o2)cc1 | nt | nt | 97.0* | 103.8* | nt | nt
Cn1ncc(C#N)c1N=CN(Cc1ccccc1)Cc1ccccc1 | nt | nt | 99.8* | 101.1* | nt | nt
Clc1ccc(C(c2ccccc2Cl)C(Cl)Cl)cc1 (stereo not given) | 7.3 | -0.3 | 93.1* | -8.7 | 1.0 | 1.4
Cc1ccc(S(=O)(=O)NN=Cc2ccc([N+](=O)[O-])o2)cc1 | nt | nt | 36.4 | 8.0 | 9.7 | nt
Cc1cc(C)c(S(=O)(=O)NC2CC3CCC2C3)c(C)c1 (stereo not given) | 64.3* | -0.6 | 8.2 | -2.4 | -5.2 | -4.2
Cc1ccc(S(=O)(=O)N2CC3(O)CN(C(=O)OC(C)C)N(C(=O)OC(C)C)CC3(OC(=O)NCC3CCCCC3)C2)cc1 (stereo not given) | nt | -0.4 | nt | nt | nt | 23.9
O=c1c2c(-c3ccc(Cl)cc3)csc2ncn1/N=C/c1cccc([N+](=O)[O-])c1O | 280.2* | nt | nt | nt | nt | 3.2
COC(=O)NN=Cc1ccc(OC(=O)c2ccco2)cc1 | nt | nt | 1.9 | 3.8 | -4.2 | nt
CCOC(=O)c1cc2c(C)nn(-c3ccccc3)c2s1 | 0.7 | 0.6 | -2.7 | -2.9 | nt | 11.0
CCCCOC(=O)c1ccc(NC(=S)N2CCN(c3ncc4c(=O)c(C(=O)O)cn(CC)c4n3)CC2)cc1 | 0.4 | 1.3 | 100.5* | 100.6* | 2.3 | -13.0
O=c1c2ccccc2nc(/C=C/c2ccccc2)n1-c1ccccc1O | 3.9 | -0.8 | 97.5* | 96.1* | 12.4 | -5.6
COc1ccc(C2CC(=O)C=C(c3ccccc3Oc3ccccc3)C2)cc1 (stereo not given) | nt | nt | 9.9 | -0.1 | 2.7 | nt
CC(O)c1nc2ccccc2n1C1CCCCC1 (stereo not given) | 74.2* | i | 6.2 | 3.2 | 9.1 | 8.0
CC1CCC(C(C)C)C(OC(=O)Cn2c(-c3ccc(Cl)cc3)[n+](C)c3ccccc32)C1 (stereo not given) | 0.0 | i | 99.9* | 100.3* | nt | 4.2
Oc1ccccc1N=Nc1ccccc1O | 31.8* | -0.2 | 7.3 | 12.7 | 15.0 | 6.4
C#CCOCCOCCOCCNc1nc(N2CCN(C(=O)C(CCCCN)n3cc(CCCC)nn3)CC2)nc(N2CCN(C(=O)C(CCCCN)n3cc(CCCC)nn3)CC2)n1 (stereo not given) | nt | nt | -0.1 | -1.1 | -9.4 | nt
CC(C)=CCc1c(O)cc2c(=O)c3ccc(O)cc3oc2c1O | 147.1* | -0.5 | 35.3 | -3.4 | nt | 11.6
Clc1ccc(-c2nc3ccccc3nc2-c2ccccc2)cc1 | 3.4 | -3.1 | 88.7* | -5.2 | 5.8 | 2.0
FC(F)(F)c1cccc(NC(=S)NC(c2ccccc2)c2ccccc2)c1 | 0.3 | -0.6 | -29.6 | -5.9 | 7.2 | 1.3
CC1CCN(c2ccc3c(c2)S(=O)(=O)c2ccccc2C3=O)CC1 | 198.6* | 2.4 | 4.0 | 3.8 | 0.9 | 5.3
O=C(NC(=S)Nc1ccc(O)cc1)C1CCCC1 | 0.5 | i | 86.7* | 2.1 | 16.0 | 3.0
Cc1ccc2nc(NN=Cc3ccc([N+](=O)[O-])o3)nc(-c3ccccc3)c2c1 | nt | nt | 100.1* | 99.3* | nt | nt
CCCCn1c(=O)c(C(=O)Nc2ccccn2)c(O)c2ccccc21 | 0.2 | 1.5 | -9.5 | 4.5 | -2.9 | 1.0
NC(=O)C(=NOC(=O)c1ccco1)c1nc(-c2ccc(Br)cc2)cs1 | nt | nt | 92.8* | -2.9 | 2.6 | nt
SMILES | PfHsp40 rescue | Vc quorum ag | Sa ugtP lethal | RN4220 kill | Mtb hypoxia inh | CCHFV vOTU inh
CCOc1ccc(/C=C2\SC(=S)N(NS(=O)(=O)c3ccc(C)cc3)C2=O)cc1OC | 13.5 | i | 84.9 | 85.7* | 3.8 | 27.3
CCCCCCn1c(=O)c(C(=O)Nc2cnccn2)c(O)c2ccccc21 | -2.1 | -0.3 | 92.1* | 35.0 | nt | 8.8
O=C(NCc1ccco1)c1ccccc1NS(=O)(=O)c1ccc(Cl)s1 | 2.1 | i | 52.9 | 64.2 | nt | 6.1
COc1cc(/C=C/c2nc3ccccc3c(=O)n2-c2ccccc2O)ccc1O | 2.4 | -0.5 | 99.4* | 93.0* | nt | 17.5
O=C1C=C(c2ccc(F)cc2OCc2ccccc2)CC(c2ccc(Cl)cc2)C1 (stereo not given) | nt | nt | -2.5 | -2.8 | 15.1 | nt
CC(/C=C1\SC(=S)N(CCC(=O)Nc2cccc(C(=O)O)c2)C1=O)=C\c1ccccc1 | 0.9 | -2.2 | 86.0* | 77.6 | 1.2 | 15.7
CCSc1cc(N2CCCC2)nc(-c2ccc(C)cc2)n1 | 0.4 | -0.2 | 2.9 | 4.1 | -3.2 | -4.9
O=C(CCN1C(=O)c2ccccc2C1=O)NC(=S)Nc1cccc(Cl)c1 | 66.3* | 5.6 | 7.1 | -2.4 | nt | 6.2
Cc1ccc(-c2cc(-c3ccc(C)cc3O)[nH]n2)cc1 | -0.6 | i | 55.1 | -11.3 | 9.3 | 9.3
NC(=O)C(CC(=O)O)NC(=O)C1CCCNc2c(I)cc([N+](=O)[O-])cc2C(=O)NC(CO)C(=O)NC(Cc2ccc(O)cc2)C(=O)N1 (stereo not given) | nt | nt | 2.4 | 5.1 | 10.7 | nt
CCCN(CCC)S(=O)(=O)c1ccc(C(=O)Nc2nnc(-c3cccc(OC)c3)o2)cc1 | -2.0 | -0.3 | 99.8* | 99.5* | -4.8 | 1.0
C[C@H](NC(=O)c1ccco1)C(=O)Nc1nc(-c2ccccn2)cs1 | -0.8 | nt | -1.0 | 2.1 | 8.3 | 2.8
Cc1ccc(NC(=O)c2ccccc2NS(=O)(=O)c2ccc(Cl)s2)cc1 | 80.1* | -0.2 | 90.4* | 80.6 | 3.0 | 4.2
Oc1c(C(Nc2cccc(C(F)(F)F)c2)c2cccnc2)ccc2cccnc12 (stereo not given) | 381.8* | -0.4 | -5.6 | 14.2 | 3.1 | 7.7
Cc1cccc(COC[C@H](CC(C)C)N2CCN(C(=O)c3ccc(C(F)(F)F)cc3)CCC2=O)c1 | nt | nt | nt | nt | nt | 20.9
Cn1ncc(C#N)c1/N=C/N(Cc1ccccc1)Cc1ccccc1 | 0.4 | nt | nt | nt | nt | 0.4
CCN(CC)S(=O)(=O)c1cc(C(=O)Nc2ccc(Cl)cn2)ccc1C | -0.5 | -0.4 | 11.3 | -0.6 | nt | 9.8
Cc1nc2c(C)cccc2cc1C(=O)NN=Cc1cccc([N+](=O)[O-])c1 | nt | nt | 7.3 | 0.0 | 0.1 | nt
NC(=NOC(=O)C=Cc1ccccc1)c1ccc(Br)cc1 | nt | nt | -6.8 | 6.7 | 11.0 | nt
CC(C)=CCC(C)(C)C=NNC(N)=O | nt | nt | 0.4 | 2.4 | 7.3 | nt
C[C@]1(C(=O)NCCN2CCOCC2)C=CC(Cc2ccccc2)N1C(=O)c1ccccc1 (stereo not given in full) | nt | nt | 5.7 | 6.7 | 19.3 | nt
O=C(NCc1ccccn1)C(=O)NCC1OCCN1S(=O)(=O)c1ccc(F)cc1 (stereo not given) | 33.2* | 1.2 | 3.8 | 2.6 | 7.1 | 1.8
COc1ccc(/C=C2/SC(=O)N(CCC(=O)Nc3ccc(C)cc3)C2=O)cc1OC | nt | nt | nt | nt | nt | 4.1
O=C(NN1C(=O)/C(=C/c2cccs2)SC1=S)c1ccncc1 | -1.3 | -0.3 | 3.2 | 6.8 | 18.6 | 6.7
COc1ccc(/C=C2/SC(=S)N(CCC(=O)O)C2=O)cc1 | 0.5 | i | -0.6 | 9.0 | 5.0 | 9.9
CCN(CC)c1ccc(/C=N/NC(=O)c2cccc(S(=O)(=O)Nc3ccccc3OC)c2)c(O)c1 | 105.4* | -0.1 | nt | nt | nt | -10.1

High-throughput results (PubChem BioAssay)
